Rab9 promoter act – activates the Rab9 promoter; Huh7 Rab9 promoter-luciferase reporter, luminescence, 24 h; Potency, µM (series often up to 9.22 µM), without a hit: at the highest dose activation, negative = inhibition, hits mostly activators; 320,000 tested, 2.8% active; AID 485297; further: % of control where 0% means no effect; nearly all actives have a fitted effect of over 60% in size
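Promoter activation is measured as luciferase luminescence in Huh7 cells stably transfected with a Rab9 promoter–luciferase construct, following 24 h compound exposure at 37 °C and 10 min reagent incubation at ambient temperature.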
FLuc counter – counter-screen for miR-21 project: firefly luciferase inhibitors or activators | P08659 | purified FLuc, Km substrates, luminescence inhibition | Potency, µM (highest dose often 57.5 µM), for the others: at the top dose activity change, negative = inhibition, usual class: inhibitors | 360,000 tested, 6.9% active | AID 588342;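 further: plate controls were vehicle for no effect and reference inhibitor for full effect; nearly all actives have a fitted effect of over 55% in size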
Target sequence (P08659 whole entry, looked up): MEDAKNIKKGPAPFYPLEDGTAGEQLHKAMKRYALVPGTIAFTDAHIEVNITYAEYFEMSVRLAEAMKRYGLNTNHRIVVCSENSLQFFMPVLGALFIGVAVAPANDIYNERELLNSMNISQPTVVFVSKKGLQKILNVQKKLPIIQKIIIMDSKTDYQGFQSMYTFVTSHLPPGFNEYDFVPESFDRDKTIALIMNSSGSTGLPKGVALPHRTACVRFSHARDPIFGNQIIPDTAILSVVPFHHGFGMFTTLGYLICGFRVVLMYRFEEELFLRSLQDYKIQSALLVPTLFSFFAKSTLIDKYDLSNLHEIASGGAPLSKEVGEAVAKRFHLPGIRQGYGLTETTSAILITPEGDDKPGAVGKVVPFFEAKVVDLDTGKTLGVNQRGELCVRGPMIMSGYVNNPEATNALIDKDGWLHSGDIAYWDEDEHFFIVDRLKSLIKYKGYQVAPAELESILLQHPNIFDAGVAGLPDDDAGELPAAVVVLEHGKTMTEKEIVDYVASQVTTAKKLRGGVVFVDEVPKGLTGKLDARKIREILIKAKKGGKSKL
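Purified P. pyralis luciferase (10nM final) with 10uM D-luciferin and 10uM ATP (Km levels) in 50mM Tris acetate pH 7.5, 10mM Mg acetate, 0.01% Tween-20, 0.05% BSA; qHTS 6-point titration, ~60 µM downward; luminescence read.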
NPC1 prom act – activators of NPC1 promoter; AID 485313; Huh7 NPC1 promoter luciferase reporter, 24 h; Potency, µM (doses to about 9.22 µM), for inactives: at the top dose activation, usual class: activators; 320,000 tested, 2.4% active; further: % of control where 0% means no effect; nearly all actives have a fitted effect of over 60% in size
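Stably transfected Huh7 (NPC1 promoter→luciferase), 1500 cells/well in Opti-MEM + 10% FBS, 2 h settle, then compound 24 h at 37 °C. Luminescence after 10 min with Amplite reagent.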
ELG1 genotoxic – genotoxicity induction in ELG1-luciferase HEK293T cells; HEK293T ELG1-luciferase reporter, luminescence, 16 h; Potency, µM (doses to about 46 µM), without a hit: top-dose activity change, positive = activation, actives largely listed as activators; 330,000 tested, 1.3% active; further: % of control where 0% means no effect; nearly all actives have a fitted effect of over 60% in size
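ELG1-luciferase HEK293T cells, 2,000/well; compound pinned in; 16 hr, 37 °C, 5% CO2; ONE-Glo, 30 min RT; luminescence on CCD imager.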
SMN2 splice enh – enhancers of SMN2 splice variant expression; 210,000 tested, 2.8% active; Potency, µM (doses to about 46.1 µM), for inactives: at the highest dose activity change, positive = activation, most hits filed as activators; AID 1458; HEK293 SMN2-luciferase splicing reporter, luminescence, 30-36 h; further: % of control where 0% means no effect; nearly all actives have a fitted effect of over 55% in size
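HEK293 cells carry an SMN2 minigene-luciferase reporter in which exon 7 inclusion puts luciferase in frame. Cells were seeded at 2000 cells/well, attached for 10-12 hours, then exposed to compounds for 30-36 hours at 37C before ONE-Glo luminescence.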
KinaseGlo FLuc – Kinase-Glo luciferase inhibition (counter-screen) | Kinase-Glo luciferase, ATP luminescence, 8 min | Potency, µM (doses to about 38.3 µM), for inactives: at the top dose activity change, negative = inhibition, actives largely listed as inhibitors | 200,000 tested, 0.28% active; further: on the % scale 0 is the no-effect control and ±100 the full control effect; nearly all actives have a fitted effect of over 60% in size
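Recombinant Kinase-Glo luciferase, 10 uM ATP (linear range), luciferin; imidazole pH 7.2 / KCl / MgCl2 / Tween / BSA buffer; 8 min RT; luminescence.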
* hit, by the source's call; ? = inconclusive; · = not tested or not shown; [ ] = remark or other dose. This is a sample that favours compounds with a hit; in the whole collection about 7.5% have one here. The call rests on the fitted dose curve; in most records, active means well fitted curve in the direction sought with a large enough effect; inconclusive means small, poorly fitted or top-dose-only effect, or another doubt; inactive means no such curve, though single readings can be large; an effect the other way counts as inactive or inconclusive. Potency means the concentration at half of the fitted maximal effect.

SMILES	Rab9 promoter act	FLuc counter	NPC1 prom act	ELG1 genotoxic	SMN2 splice enh	KinaseGlo FLuc
Cc1cc(Cl)ccc1OCC(=O)Nc1cccc(S(=O)(=O)N2CCCC2)c1	-3%	9.5µM*	-4%	-5%	·	·
Cc1ccccc1OCCC(=O)OCC(=O)N(C)c1c(N)n(Cc2ccccc2)c(=O)[nH]c1=O	-1%	6%	-3%	-1%	·	·
COc1ccc(/C=C/c2nc3cc(-c4ccccc4)ccc3o2)cc1O	5%	9.5µM*	1%	-1%	-91%	1%
CCn1c(NC(=O)c2ccc(F)cc2)c2ccccc2nc1=O	0%	5%	-5%	0%	-1%	2%
CCOc1ncccc1C(=O)OCC(=O)c1cc(OC)ccc1OC	1%	-7%	-1%	0%	0%	-1%
O=C(CSc1nc2[nH]ncc2c(=O)n1-c1ccccc1Br)NCc1ccccc1Cl	-4%	0%	-8%	-2%	5%	0%
Cc1cc(C(=O)Nc2ccc3c(c2)OCCO3)c(C)o1	3.2µM*	7.6µM*	?	4.6µM*	11µM*	-5%
Clc1ccccc1CSc1nc2ccncc2[nH]1	3.5µM*	15µM*	?	18µM*	13µM*	?
O=C(NC(=S)Nc1ccc(Cl)cc1)c1ccccc1	?	11µM*	?	22%	·	·
COc1ccc(NC(=O)c2ccc3c(c2)OCO3)cc1Cl	1.4µM*	1.9µM*	0.89µM*	?	14µM*	-10%
O=C(Nc1nnc(SCC(=O)N2CCCCC2)s1)c1cccs1	17%	19µM*	2%	2%	?	-1%
O=C(CSc1nnc(-c2ccccc2)c2ccccc12)NCCN1C(=O)CSC1=O	-1%	-2%	-5%	-1%	·	·
O=C(NCc1ccccc1Cl)C1CCCN(C(=O)c2cnn(-c3ccc(F)cc3)c2-n2cccc2)C1 (stereo not drawn)	·	-4%	·	·	·	·
CCOC(=O)C(C)On1c(-n2nc(C)cc2C)nc2ccccc2c1=O (stereo not drawn)	4%	-8%	-3%	0%	·	·
O=C(N/N=C/c1ccccn1)c1cccc(NC(=O)c2ccccc2Cl)c1	15%	17µM*	3%	9%	·	·
CC(NC(=O)C(=O)Nc1c2c(nn1-c1ccccc1)CSC2)c1ccccc1 (stereo not drawn)	·	-6%	·	·	·	·
Cc1nnc(NC(=O)c2ccc(S(=O)(=O)N3CC(C)CC(C)C3)cc2)o1 (stereo not drawn)	6%	1%	3%	-16%	·	·
Nc1ccc2oc(-c3cc(Br)ccc3Cl)nc2c1	3%	?	-1%	?	12%	-6%
Cc1ccc2nc(N(Cc3cccnc3)C(=O)C3COc4ccccc4O3)sc2c1 (stereo not drawn)	·	0%	·	·	·	·
Cc1ccc(C(=O)Nc2ncc([N+](=O)[O-])s2)cc1	0.025µM*	0.12µM*	0.032µM*	?	·	·
O=C(/C=C\c1ccccc1[N+](=O)[O-])Nc1ccccc1	2µM*	11µM*	?	?	18µM*	-5%
O=C(c1ccc(O)cc1)c1ccc(O)cc1O	-4%	-17%	-1%	3%	·	·
C[N+](C)(C)c1nc(N)nc2c1ncn2[C@H]1O[C@@H](CO)[C@@H](O)[C@H]1O	·	·	·	·	-11%[9.22 µM]	-2%[7.66 µM]
O=C(COc1ccc2c(c1)OCO2)NCc1cccs1	·	·	·	8%	·	·
COc1ccc2c(c1)O[C@@H](c1ccc3c(c1)OCO3)[C@H](OC(=O)Nc1ccc(OC(F)F)cc1)C2=O	·	·	·	·	8%	0%
SMILES	Rab9 promoter act	FLuc counter	NPC1 prom act	ELG1 genotoxic	SMN2 splice enh	KinaseGlo FLuc
O=C(Nc1ccc(C(=O)N2CCCCC2)cc1)C1=CSCCO1	?	12µM*	2.8µM*	?	·	·
O=C(OCC(=O)N1CCN(C(=O)c2ccco2)CC1)c1cc(-c2ccc(Cl)c(Cl)c2Cl)nc2ccccc12	4%	-12%	1%	-5%	-9%	2%
C(=N\N=C\c1ccccn1)/c1ccccn1	-2%	12µM*	0%	-2%	·	·
CCN(CC)c1ccc2nc3ccccc3[n+](CC)c2c1	-48%	15µM*	-45%	-35%	·	·
O=C(c1cnccn1)N1CCC2(CCN(Cc3nccs3)CC2)CC1	·	·	·	·	4%	1%
CC(C)CN1CC2(CCN(S(=O)(=O)c3ccccc3)CC2)C1	·	·	·	·	2%	2%
CC(=O)Nc1sc(N/N=C/c2ccc(N(C)C)cc2)nc1-c1ccc(C)cc1	24%	6.7µM*	24%	?	·	·
O=C(CNC(=O)c1ccc2c(c1)OCO2)N/N=C(Br)/C=C/c1ccccc1	-13%	-18%	-9%	0%	-11%	-5%
CC(Oc1ccc2c(c1)oc(=O)c1ccccc12)C(=O)NC(Cc1c[nH]c2ccc(O)cc12)C(=O)O (stereo not drawn)	0%	27µM*	1%	5%	·	·
C=CCSc1nncn1/N=C/c1ccc(OC)cc1	2.2µM*	6.7µM*	2.8µM*	21µM*	13µM*	2%
COCC(C)Nc1ncnc2c1cnn2-c1cccc(Cl)c1 (stereo not drawn)	·	13µM*	·	·	·	·
O=C1/C(=C\c2ccccc2)CCc2c1[nH]c1ccccc21	?	2.7µM*	?	1.5µM*	11µM*	-1%
Cc1cccc(C(=O)N/N=C/c2ccccn2)c1	3.5µM*	19µM*	?	?	2µM*	-2%
S=c1[nH]cnc2scc(-c3ccc(Cl)cc3)c12	0%	1%	-5%	-8%	·	·
Cc1ccc(NC(=O)CN(C)S(=O)(=O)c2cccs2)c(Br)c1	14%	24µM*	3%	11%	·	·
CSc1ccccc1C(=O)Nc1c(C)cccc1C	-2%	3%	-4%	0%	·	·
CC(C)(C)c1ccc(/C=N/n2cnnc2)cc1	-8%	19µM*	1%	8%	12%	-1%
CCc1ccccc1NC(=O)C(CCSC)NS(=O)(=O)c1ccc2c(c1)oc(=O)n2C (stereo not drawn)	·	-1%	·	·	8%	·
COc1ccc(-c2cc(C(=O)NCc3ccc(F)cc3)no2)cc1	·	1%	·	·	-1%	·
O=C(/C=C/Nc1ccc(Nc2ccccc2)cc1)c1cccs1	2µM*	4.3µM*	4µM*	?	·	-13%
O=C(Cn1ccsc1=NC(=O)C(F)(F)F)c1ccccc1	2.8µM*	-12%	?	15%	?	4%
COC(=O)c1sccc1NC(=O)c1cccc(OC)c1	0%	?	10%	1%	0%	-3%
